Measurements reported in PubChem BioAssay.
Results filed as inconclusive are left out. Activity calls are given as the source filed them.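 Rule for the calls, unless noted: active = thallium flux through the channel raised or lowered by more than 3 SD from vehicle-only wells, actives on both sides; inactive = the rest.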

How the values were obtained:
[1] = growth inhibition of DIPG glioma cells, dose response, cell-based, JHH-DIPG-1, MIPE4.0, CellTiter-Glo, qHTS (AID 1347062; cut-off not given, nearly all actives have AC50 up to about 27 µM); conditions: JHH-DIPG-1 viability, CellTiter-Glo ATP luminescence
[2] = growth inhibition of DIPG glioma cells, dose response, cell-based, SU-DIPG-IV, MIPE4.0, CellTiter-Glo, qHTS (AID 1347063; cut-off not given, nearly all actives have AC50 up to about 30 µM;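 note: compound exposure lasted 48 hours before the viability readout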); conditions: SU-DIPG-IV viability, CellTiter-Glo ATP luminescence
[3] = SU-DIPG-VI glioma cell viability, MIPE4.0 library, CellTiter-Glo luminescence, qHTS (AID 1347066; cut-off not given, nearly all actives have AC50 up to about 30 µM;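 note: cells exposed to compound for 48 hours before readout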); conditions: CellTiter-Glo ATP luminescence
F380Y = test: modulators of BK channel variants, profiling panel, selectivity assay, cell-based, U2OS BacMam, thallium flux, beta subunits (AID 1259406); conditions: at 30 µM;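 note: initial slope of Thallos dye fluorescence rise after thallium is added; log ratio against the mean of 0.3% DMSO vehicle wells on the same plate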
F380Y/beta1 = test: as above; conditions: at 30 µM
F380Y/beta2Delta = test: as above; conditions: at 30 µM
F380Y/beta4 = test: as above; conditions: at 30 µM
[4] = molecular target: Calcium-activated potassium channel subunit alpha-1 (Homo sapiens) + Leucine-rich repeat-containing protein 26 (Homo sapiens) (UniProt Q12791+Q2I0M4); test: as above; conditions: F380Y/Slo1WT/gamma1, at 30 µM
R275C = test: as above; conditions: at 30 µM
R275C/beta1 = test: as above; conditions: at 30 µM
R275C/beta2Delta = test: as above; conditions: at 30 µM
R275C/beta4 = test: as above; conditions: at 30 µM
R275C/Slo1WT/beta2 = test: as above; conditions: at 30 µM
[5] = reducers of polyQ inclusions in PC12 cells, cell-based, NGF-treated PC12, GFPQ80 (AID 1614); conditions: PC12 NGF-treated GFP-polyQ80 inclusion reduction;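 note: lower means fewer inclusions and 0 means no inclusions at all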

Sequence of Calcium-activated potassium channel subunit alpha-1 (Homo sapiens) + Leucine-rich repeat-containing protein 26 (Homo sapiens) (Q2I0M4 whole entry, looked up, one chain of several): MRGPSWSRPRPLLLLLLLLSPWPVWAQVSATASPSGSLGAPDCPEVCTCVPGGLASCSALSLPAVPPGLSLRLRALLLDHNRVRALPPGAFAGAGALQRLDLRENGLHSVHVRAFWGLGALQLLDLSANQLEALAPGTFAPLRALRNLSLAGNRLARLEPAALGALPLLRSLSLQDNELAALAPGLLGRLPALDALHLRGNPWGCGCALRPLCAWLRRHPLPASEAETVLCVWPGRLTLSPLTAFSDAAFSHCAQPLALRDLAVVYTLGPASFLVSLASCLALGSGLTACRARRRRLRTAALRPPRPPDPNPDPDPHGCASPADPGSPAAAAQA

For `CN1CCN(C2=Nc3cc(Cl)ccc3Nc3ccccc32)CC1`, which outcome [1] is on record?
Its outcome is “inactive”.

What about the outcome [2] of the same compound?
Its outcome is “inactive”.

And the outcome [3]?
Its outcome is “inactive”.

And the log fold change Tl+ flux (F380Y)?
Its log fold change Tl+ flux is 0.296 (active).

And the log fold change Tl+ flux (F380Y/beta1)?
Its log fold change Tl+ flux is 0.177 (active).

And the log fold change Tl+ flux (F380Y/beta2Delta)?
Its log fold change Tl+ flux is 0.389 (active).

What about the log fold change Tl+ flux (F380Y/beta4) of the same compound?
Its log fold change Tl+ flux is 0.214 (active).

What about the log fold change Tl+ flux [4] of the same compound?
The log fold change Tl+ flux was 0.0716 (inactive).

What about the log fold change Tl+ flux (R275C) of the same compound?
Its log fold change Tl+ flux is 0.0716 (inactive).

And the log fold change Tl+ flux (R275C/beta1)?
The log fold change Tl+ flux was 0.156 (active).

What about the log fold change Tl+ flux (R275C/beta2Delta) of the same compound?
The log fold change Tl+ flux was 0.106 (active).

And the log fold change Tl+ flux (R275C/beta4)?
The log fold change Tl+ flux was 0.137 (active).

And the log fold change Tl+ flux (R275C/Slo1WT/beta2)?
Its log fold change Tl+ flux is 0.0195 (inactive).

Which results are given for `CCCC(=O)Nc1ccc(OCC(O)CNC(C)C)c(C(C)=O)c1` (stereo unspecified)?
inclusion score [5]: 2; log fold change Tl+ flux (F380Y): -0.0134 (inactive); log fold change Tl+ flux (F380Y/beta1): 0.00237 (inactive); log fold change Tl+ flux (F380Y/beta2Delta): -0.0305 (inactive); log fold change Tl+ flux (F380Y/beta4): -0.0162 (inactive); log fold change Tl+ flux [4]: 0.00552 (inactive); log fold change Tl+ flux (R275C): -0.005 (inactive); log fold change Tl+ flux (R275C/beta1): -0.0201 (inactive); log fold change Tl+ flux (R275C/beta2Delta): -0.0513 (inactive); log fold change Tl+ flux (R275C/beta4): 0.0245 (inactive); log fold change Tl+ flux (R275C/Slo1WT/beta2): -0.0238 (inactive)

Which outcome [1] does the source give for `Cc1ccc(-n2nc(C(C)(C)C)cc2NC(=O)Nc2ccc(OCCN3CCOCC3)c3ccccc23)cc1` here?
Its outcome is “inactive”.

And the outcome [2]?
The outcome was “inactive”.

And the outcome [3]?
The outcome was “inactive”.

Which inclusion score [5] does the source give for `N=c1nc(N2CCCCC2)cc(N)n1O` here?
The inclusion score was 1.

What about the outcome [1] of the same compound?
The outcome was “inactive”.

What about the outcome [2] of the same compound?
Its outcome is “inactive”.

What about the outcome [3] of the same compound?
Its outcome is “inactive”.

And the log fold change Tl+ flux (F380Y)?
Its log fold change Tl+ flux is -0.0693 (inactive).

And the log fold change Tl+ flux (F380Y/beta1)?
The log fold change Tl+ flux was 0.0169 (inactive).

What about the log fold change Tl+ flux (F380Y/beta2Delta) of the same compound?
Its log fold change Tl+ flux is -0.0535 (inactive).

And the log fold change Tl+ flux (F380Y/beta4)?
The log fold change Tl+ flux was -0.0416 (inactive).

What about the log fold change Tl+ flux [4] of the same compound?
Its log fold change Tl+ flux is 0.00253 (inactive).

And the log fold change Tl+ flux (R275C)?
The log fold change Tl+ flux was -0.0452 (inactive).

What about the log fold change Tl+ flux (R275C/beta1) of the same compound?
The log fold change Tl+ flux was -0.0046 (inactive).

What about the log fold change Tl+ flux (R275C/beta2Delta) of the same compound?
The log fold change Tl+ flux was -0.0232 (inactive).

And the log fold change Tl+ flux (R275C/beta4)?
Its log fold change Tl+ flux is 0.0196 (inactive).

And the log fold change Tl+ flux (R275C/Slo1WT/beta2)?
Its log fold change Tl+ flux is 0.0414 (inactive).

With `O=C(CCCN1CCC(O)(c2ccc(Cl)cc2)CC1)c1ccc(F)cc1` as the compound, how does the outcome [2] read?
The outcome was “inactive”.

What about the outcome [3] of the same compound?
The outcome was “inactive”.

And the log fold change Tl+ flux (F380Y)?
Its log fold change Tl+ flux is 0.00184 (inactive).

And the log fold change Tl+ flux (F380Y/beta1)?
The log fold change Tl+ flux was 0.0554 (inactive).

What about the log fold change Tl+ flux (F380Y/beta2Delta) of the same compound?
The log fold change Tl+ flux was 0.0376 (inactive).

And the log fold change Tl+ flux (F380Y/beta4)?
The log fold change Tl+ flux was 0.0709 (inactive).

What about the log fold change Tl+ flux [4] of the same compound?
Its log fold change Tl+ flux is -0.0288 (inactive).

What about the log fold change Tl+ flux (R275C) of the same compound?
Its log fold change Tl+ flux is -0.231 (active).

And the log fold change Tl+ flux (R275C/beta1)?
The log fold change Tl+ flux was 0.104 (active).

And the log fold change Tl+ flux (R275C/beta2Delta)?
The log fold change Tl+ flux was -0.165 (active).

And the log fold change Tl+ flux (R275C/beta4)?
Its log fold change Tl+ flux is -0.0662 (inactive).

And the log fold change Tl+ flux (R275C/Slo1WT/beta2)?
Its log fold change Tl+ flux is -0.0319 (inactive).

With `Cc1cc(NS(=O)(=O)c2ccc(N)cc2)no1` as the compound, how does the inclusion score [5] read?
The inclusion score was 2.

What about the outcome [1] of the same compound?
Its outcome is “inactive”.

And the outcome [2]?
Its outcome is “inactive”.

And the log fold change Tl+ flux (F380Y)?
Its log fold change Tl+ flux is -0.0179 (inactive).

And the log fold change Tl+ flux (F380Y/beta1)?
Its log fold change Tl+ flux is -0.0321 (inactive).

What about the log fold change Tl+ flux (F380Y/beta2Delta) of the same compound?
Its log fold change Tl+ flux is 0.0172 (inactive).

What about the log fold change Tl+ flux (F380Y/beta4) of the same compound?
Its log fold change Tl+ flux is -0.00222 (inactive).

What about the log fold change Tl+ flux [4] of the same compound?
The log fold change Tl+ flux was -0.00437 (inactive).

And the log fold change Tl+ flux (R275C)?
The log fold change Tl+ flux was 0.00714 (inactive).

What about the log fold change Tl+ flux (R275C/beta1) of the same compound?
Its log fold change Tl+ flux is 0.00387 (inactive).

And the log fold change Tl+ flux (R275C/beta2Delta)?
The log fold change Tl+ flux was -0.00735 (inactive).

And the log fold change Tl+ flux (R275C/beta4)?
Its log fold change Tl+ flux is -0.0559 (inactive).

And the log fold change Tl+ flux (R275C/Slo1WT/beta2)?
The log fold change Tl+ flux was -0.0702 (inactive).
